Laboratory results as given in PubChem BioAssay (NCATS).
Inconclusive results are not listed. The source made the active and inactive calls. Unless noted, calls come from the whole dose curve; as a rule, active = well fitted curve in the direction sought with a large enough effect; inconclusive = small, poorly fitted or top-dose-only effect, or another doubt; inactive = no such curve, though single readings can be large; an effect the other way counts as inactive or inconclusive.

Legend:
[1] = AP1 Signaling Pathway (AID 357; active = well fitted curve in either direction with a large enough effect, not every such curve was filed as active;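 note: ME-180 reporter cells stimulated with EGF at its EC50 level; % is set by controls: 0 for no effect and ±100 for the full control effect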); conditions: ME-180 AP-1-bla reporter, EGF-induced, beta-lactamase ratio, 5 h; at 7.69 µM (top of the series) unless noted
Method in brief: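 Modulation of EGF-driven AP-1 transcription was assessed with a beta-lactamase reporter in ME-180 cells. Compound and EC50 EGF were co-incubated 5 hours at 37 °C before 2.5-hour CCF4 loading at room temperature and dual-emission reading.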

[2] = NFAT Signaling Pathway (AID 444; active = well fitted curve in either direction with a large enough effect, not every such curve was filed as active;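 note: carbachol stimulus at about its EC50 of 1 µM final; % is set by controls: 0 for no effect and ±100 for the full control effect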); conditions: Jurkat NFAT-bla M1, carbachol, beta-lactamase ratio, 5 h; at 7.69 µM (top of the series) unless noted
Method in brief: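 Jurkat cells with NFAT-driven β-lactamase reporter and co-expressed M1 receptor, stimulated with carbachol (final 1 uM, ~EC50), compound titration, 5 h at 37 °C. CCF4 loaded 1 h at RT; 460/530 nm ratio gave %activity and AC50.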

[3] = Stat Signaling Pathway (AID 446; active = well fitted curve in either direction with a large enough effect, not every such curve was filed as active;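 note: ME-180 cervical cancer cells given 40 pM IL-6 alongside compound; SIE-controlled beta-lactamase reporter measured as 460/530 nm FRET emission ratio; % is set by controls: 0 for no effect and ±100 for the full control effect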)
Method in brief: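 Reporter line: ME-180 cervical carcinoma, SIE-beta-lactamase. Treatment: compound with 40 pM IL-6, 5 hrs, 37 C, in low-serum OPTI-MEM with 10 mM HEPES pH 7.3. Detection: 460/530 nm fluorescence.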

[4] = molecular target: Mitogen-activated protein kinase 10 (Mus musculus) (UniProt Q61831); assay: JNK3 AlphaScreen Assay (AID 530; active = well fitted curve in either direction with a large enough effect, not every such curve was filed as active;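 note: kinase came from lysate of stimulated human HepG2 cells; signal reports phosphorylation of biotinylated GST-cJun 1-79 at Ser73 with 10 µM ATP; % is set by controls: 0 for no effect and ±100 for the full control effect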)
Method in brief: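 qHTS format: compounds tested as titrations against IL-1beta/TNF-alpha-activated HepG2 lysate JNK3 with biotin-GST-cJun substrate and 10 uM ATP at room temperature. Loss of anti-phospho-cJun AlphaScreen signal indicates inhibition.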

[5] = molecular target: Ubiquitin carboxyl-terminal hydrolase 1 (Homo sapiens) (UniProt O94782); assay: Inhibitors of USP1/UAF1: Pilot qHTS (AID 504865);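 note: rhodamine fluorescence freed from ubiquitin-rhodamine substrate followed over time; top concentration of the series differs between compounds; % is set by controls: 0 for no effect and ±100 for the full control effect; nearly all actives have a fitted effect of over 35% in size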
Method in brief: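 USP1/UAF1 complex at 1 nM preincubated 15 min at room temperature with compound, then Ub-Rho substrate added at 150 nM final. Fluorescence (480/540 nm) read kinetically in 50 mM HEPES pH 7.8, 0.5 mM EDTA, 1 mM TCEP, 0.1 mg/ml BSA, 0.01% Tween-20.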

[6] = molecular target: Rap guanine nucleotide exchange factor 3 (Homo sapiens) (UniProt O95398); assay: Confirmatory qHTS for antagonist of cAMP-regulated guanine nucleotide exchange factor 3 (EPAC1) (AID 1645880); conditions: EPAC1 Rap1B-BODIPY-GDP exchange, fluorescence; activity, negative = inhibition: at 115 µM (top of the series);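 note: plate controls were DMSO only for no effect and full effect of the ATA control for full effect; nearly all actives have a fitted effect of over 55% in size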
Method in brief: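 Nucleotide exchange uses 100 nM EPAC1, 250 nM RAP1B-BODIPY-GDP and 50 uM GDP, with compounds in a concentration-titration series. After 5 min at room temperature, fluorescence (480 nm ex/540 nm em) is read every 5 min for 30 min. Data are normalized to control ATA and DMSO.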

[7] = molecular target: Rap guanine nucleotide exchange factor 3 (Homo sapiens) (UniProt O95398); assay: Confirmatory qHTS for agonist of cAMP-regulated guanine nucleotide exchange factor 3 (EPAC1) (AID 1645881);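 note: EPAC1 catalysed release of BODIPY-GDP from Rap1B seen as fluorescence loss; 100% = effect of cAMP agonist control; nearly all actives have a fitted effect of over 75% in size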
[8] = molecular target: Rap guanine nucleotide exchange factor 4 (Homo sapiens) (UniProt Q8WZA2); assay: Confirmatory qHTS for agonist of cAMP-regulated guanine nucleotide exchange factor 4 (EPAC2) (AID 1645884);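 note: nucleotide exchange releases bodipy-GDP from Rap1 and this lowers its fluorescence; % is set by controls: 0 for no effect and ±100 for the full control effect; nearly all actives have a fitted effect of over 65% in size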
[9] = molecular target: Rap guanine nucleotide exchange factor 4 (Homo sapiens) (UniProt Q8WZA2); assay: Confirmatory qHTS for antagonist of cAMP-regulated guanine nucleotide exchange factor 4 (EPAC2) (AID 1645885); note: nearly all actives have a fitted effect of over 25% in size; note: potency is the fitted concentration of half-maximal effect
[10] = molecular target: Lysosomal acid glucosylceramidase (Homo sapiens) (UniProt P04062); assay: Glucocerebrosidase-p2 (AID 348; in the data active = potency below about 10 µM; note: potency is the fitted concentration of half-maximal effect); conditions: purified GBA, blue fluorogenic substrate, 40 min
Method in brief: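 Compounds titrated from 0.6 nM upwards against 0.2 nM enzyme in pH 5.9 citric acid/KH2PO4, taurocholate, tween-20; blue fluorogenic substrate 80 uM, 40 min room temperature, stopped and read Ex 365/Em 440 for AC50.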

[11] = molecular target: Cytochrome P450 1A2 (Homo sapiens) (UniProt P05177); assay: p450-cyp1a2 (AID 410; calls by dose curve; note: potency is the fitted concentration of half-maximal effect)
Method in brief: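 Human CYP1A2 (20nM) demethylated Luciferin-ME at its Km (100uM) in 100mM KPO4. After 10 min compound preincubation, NADPH regeneration ran the reaction 60 min at room temperature. Luciferin was read by luminescence, normalized to 57 uM furafylline.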

[12] = molecular target: Glucocorticoid receptor (Homo sapiens) (UniProt P04150); assay: GR-GFP Redistribution (AID 450;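 active = compounds whose dose series gives a full or clear partial fitted curve of increased nuclear translocation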; note: potency is the fitted concentration of half-maximal effect); conditions: U2OS GR-GFP nuclear translocation, laser cytometry, 2 h
[13] = molecular target: Cytochrome P450 3A4 (Homo sapiens) (UniProt P08684); assay: qHTS Assay for Activators of Cytochrome P450 3A4 (AID 885); note: nearly all actives have a fitted effect of over 65% in size
Method in brief: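 Signal was normalized against complete inhibition by 57 uM ketoconazole. The reaction used 20nM CYP3A4 with 25uM Luciferin-PPXE, 10-min compound preincubation and a 60-min NADPH-supported step at RT.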

[14] = molecular target: Glucocorticoid receptor (Homo sapiens) (UniProt P04150); assay: GR-EFC Redistribution (AID 451; calls by dose curve; note: potency is the fitted concentration of half-maximal effect); conditions: CHO-K1 GR-EFC translocation, beta-gal luminescence, 2 h
Method in brief: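 CHO-K1 cells expressing nuclear EA and GR-ED fragments of b-gal; compounds titrated up to 46 uM final, 2 h at 37 C. GR nuclear translocation read as complemented b-gal luminescence after 1 h RT detection.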

[15] = molecular target: Cytochrome P450 3A4 (Homo sapiens) (UniProt P08684); assay: qHTS Assay for Inhibitors and Substrates of Cytochrome P450 3A4 (AID 884); note: potency is the fitted concentration of half-maximal effect; nearly all actives have a fitted effect of over 50% in size
Method in brief: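 20 nM human CYP3A4 with 25 uM Luciferin-PPXE (at KM) in 200 mM KPO4, preincubated 10 min with compound; NADPH regeneration started a 60 min RT reaction. Luciferin detected by luminescence, normalized to 57 uM ketoconazole as full inhibition.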

[16] = molecular target: Cytochrome P450 2D6 (Homo sapiens) (UniProt P10635); assay: qHTS Assay for Inhibitors and Substrates of Cytochrome P450 2D6 (AID 891); note: potency is the fitted concentration of half-maximal effect; nearly all actives have a fitted effect of over 60% in size
Method in brief: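 Human CYP2D6 (5 nM) with 30 uM Luciferin-ME EGE (at Km) in 100 mM KPO4, compound preincubated 10 min, then NADPH regeneration system for 60 min at room temperature. Luciferin read by luminescence; normalized to 1.43 uM quinidine.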

[17] = molecular target: Dual specificity protein kinase CLK4 (Homo sapiens) (UniProt Q9HAZ1); assay: qHTS Assay for Inhibitors of CDC-like Kinase 4 (ADP-Glo Assay) (AID 1771); note: potency is the fitted concentration of half-maximal effect; nearly all actives have a fitted effect of over 70% in size
Method in brief: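 Clk4 (25 nM) was incubated 1 hr at room temperature with 100 uM RS repeat peptide and 1 uM ATP in buffer with 2 mM MgCl2, 0.5 mM EGTA, 2.5 mM DTT. ADP formed was quantified by ADP-Glo luminescence.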

[18] = molecular target: Dual specificity protein kinase CLK4 (Homo sapiens) (UniProt Q9HAZ1); assay: qHTS Assay for Inhibitors of CDC-like Kinase 4 (ADP-FP Assay) (AID 1795); note: potency is the fitted concentration of half-maximal effect; nearly all actives have a fitted effect of over 60% in size
Method in brief: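 Recombinant Clk4 (6.25 nM) phosphorylated 100 uM RS repeat peptide with 1 uM ATP in 25 mM Tris pH 7.5, 10 mM MgCl2, 0.5 mM EGTA, 2.5 mM DTT, 0.01% Triton X-100 for 1 h. ADP was detected by Transcreener ADP2 competitive fluorescence polarization after 30 min at room temperature.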

[19] = molecular target: Tumor susceptibility gene 101 protein (Homo sapiens) (UniProt Q99816); assay: qHTS Assay for Iinhibitors of HIV-1 Budding by Blocking the Interaction of PTAP/TSG101: Hit Validation (AID 651600); note: % is set by controls: 0 for no effect and ±100 for the full control effect; nearly all actives have a fitted effect of over 70% in size
Method in brief: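 Fluorescence polarization binding assay: Tsg101 binding domain (10 uM) mixed with compounds and FITC-labeled PTAP peptide (50 nM) in HEPES pH 7.5, 0.15 M NaCl, 0.01% Tween 20, EDTA, TCEP; 20 min at r.t.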

[20] = molecular target: Rap guanine nucleotide exchange factor 3 (Homo sapiens) (UniProt O95398); assay: Counterscreen qHTS for agonist of cAMP-regulated guanine nucleotide exchange factor 3 (EPAC1) (AID 1645889); note: % of control where 0% means no effect; nearly all actives have a fitted effect of over 40% in size
Method in brief: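 Rap1B–BODIPY-GDP (250 nM) with 50 uM GDP; compounds pin-transferred to 9.74 nM–152 uM final (activator) or from 7.32 nM upwards (inhibitor). Fluorescence Ex/Em 480/540 nm read at 5 and 30 min, then after adding cAMP or buffer, at room temperature.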

[21] = Confirmation and Secondary Assay for Modulators of Hemoglobin Beta Chain Splicing at IVS2 654 locus (AID 910);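 note: HeLa cells stably carrying EGFP split by mutant beta-globin IVS2-654 intron; % of control where 0% means no effect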
Method in brief: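 HeLa cells stably expressing EGFP interrupted by β-globin IVS2-654 intron, seeded overnight in Opti-MEM/2% FCS, then treated 2 days at 37 °C. Restored splicing read as total peak GFP intensity per well by laser scanning cytometry (488 nm excitation, 500–520 nm emission); 500 nM antisense PNA as control.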

[22] = Confirmation and Secondary Assay for Modulators of Hemoglobin Beta Chain Splicing at IVS2 705 locus (AID 930);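 note: HeLa cells stably expressing the EGFP-705 splicing reporter; GFP fluorescence per well restored by corrected splicing of the IVS2-705 intron in EGFP; % of control where 0% means no effect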
Method in brief: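 HeLa IVS2-705 EGFP reporter cells, 500/well, compound 2 d at 37C; correct splicing yields fluorescent EGFP. Control: 500 nM antisense PNA. Read-out: total peak GFP intensity.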

[23] = molecular target: Cytochrome P450 2C9 (Homo sapiens) (UniProt P11712); assay: qHTS Assay for Inhibitors and Substrates of Cytochrome P450 2C9 (AID 883); note: potency is the fitted concentration of half-maximal effect; nearly all actives have a fitted effect of over 60% in size
Method in brief: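 10nM CYP2C9 + 100uM Luciferin-H (=KM), 25mM KPO4; cpd 10 min 37C; NADPH regen, 60 min 37C; stop/detect with P450 Glo-Buffer 20 min; luminescence. Norm. to 57uM sulphaphenazole as full inhibition.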

[24] = molecular target: Cytochrome P450 2C19 (Homo sapiens) (UniProt P33261); assay: qHTS Assay for Inhibitors and Substrates of Cytochrome P450 2C19 (AID 899); note: potency is the fitted concentration of half-maximal effect; nearly all actives have a fitted effect of over 60% in size
Method in brief: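 Luminescent read-out of luciferin formed from Luciferin-H EGE (10uM, equal to KM). Enzyme 5nM in 50mM KPO4; compound added, 10 min at 37C, then NADPH regenerating system for 60 min at 37C. Full inhibition defined by 57uM ketoconazole.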

[25] = molecular target: DNA dC->dU-editing enzyme APOBEC-3G (Homo sapiens) (UniProt Q9HC16); assay: qHTS for inhibitors of Vif-A3G interactions: Validation (AID 588379); note: 0% is about no effect
Method in brief: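 HeLa cells stably expressing Vif and A3G-eYFP, 700 cells/well, incubated overnight at 37 deg C, then exposed to compound overnight at 37 deg C. Inhibition of Vif-mediated degradation read as increased yellow fluorescence (Ex 488/Em 500-530) by laser-scanning cytometry.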

Rap guanine nucleotide exchange factor 4 (Homo sapiens), sequence (Q8WZA2 whole entry, looked up): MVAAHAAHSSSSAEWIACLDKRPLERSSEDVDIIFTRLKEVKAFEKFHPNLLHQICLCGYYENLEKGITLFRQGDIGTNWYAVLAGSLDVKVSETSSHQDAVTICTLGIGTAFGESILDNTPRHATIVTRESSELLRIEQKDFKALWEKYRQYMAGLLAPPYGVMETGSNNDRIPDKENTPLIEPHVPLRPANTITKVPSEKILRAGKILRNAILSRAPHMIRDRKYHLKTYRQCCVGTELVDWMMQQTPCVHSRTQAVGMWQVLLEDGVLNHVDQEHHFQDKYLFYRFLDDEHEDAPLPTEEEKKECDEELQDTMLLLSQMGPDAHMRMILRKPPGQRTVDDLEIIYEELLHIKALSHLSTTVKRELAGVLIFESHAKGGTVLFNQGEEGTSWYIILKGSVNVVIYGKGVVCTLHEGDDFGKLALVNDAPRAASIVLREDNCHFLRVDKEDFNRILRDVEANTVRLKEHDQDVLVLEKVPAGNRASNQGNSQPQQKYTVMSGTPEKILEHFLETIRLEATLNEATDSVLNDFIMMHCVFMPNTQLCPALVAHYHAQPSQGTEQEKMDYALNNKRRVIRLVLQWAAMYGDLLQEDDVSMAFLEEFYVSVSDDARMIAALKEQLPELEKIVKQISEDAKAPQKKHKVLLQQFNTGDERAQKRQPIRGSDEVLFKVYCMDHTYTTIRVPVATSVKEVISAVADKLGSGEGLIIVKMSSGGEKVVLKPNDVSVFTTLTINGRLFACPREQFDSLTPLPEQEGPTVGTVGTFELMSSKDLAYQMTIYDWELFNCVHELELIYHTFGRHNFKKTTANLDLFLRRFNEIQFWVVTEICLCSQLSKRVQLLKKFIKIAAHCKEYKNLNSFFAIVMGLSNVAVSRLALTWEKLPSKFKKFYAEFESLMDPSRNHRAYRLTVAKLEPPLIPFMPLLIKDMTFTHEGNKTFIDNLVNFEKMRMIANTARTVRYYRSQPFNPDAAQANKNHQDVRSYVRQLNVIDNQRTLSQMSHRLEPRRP
Cytochrome P450 1A2 (Homo sapiens), sequence (P05177 whole entry, looked up): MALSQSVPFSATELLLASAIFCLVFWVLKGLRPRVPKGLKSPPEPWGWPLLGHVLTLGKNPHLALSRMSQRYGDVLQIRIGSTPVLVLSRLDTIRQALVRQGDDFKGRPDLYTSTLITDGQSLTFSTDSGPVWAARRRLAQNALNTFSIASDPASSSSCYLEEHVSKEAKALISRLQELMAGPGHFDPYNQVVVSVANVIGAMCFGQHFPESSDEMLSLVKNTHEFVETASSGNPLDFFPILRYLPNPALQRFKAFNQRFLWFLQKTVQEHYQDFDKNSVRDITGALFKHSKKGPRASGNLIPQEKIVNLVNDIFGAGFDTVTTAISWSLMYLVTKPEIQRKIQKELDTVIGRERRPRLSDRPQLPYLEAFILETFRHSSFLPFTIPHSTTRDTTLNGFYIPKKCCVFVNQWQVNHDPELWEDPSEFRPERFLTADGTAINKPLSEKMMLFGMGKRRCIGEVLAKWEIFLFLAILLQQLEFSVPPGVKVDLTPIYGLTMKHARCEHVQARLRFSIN
Cytochrome P450 3A4 (Homo sapiens), sequence (P08684 whole entry, looked up): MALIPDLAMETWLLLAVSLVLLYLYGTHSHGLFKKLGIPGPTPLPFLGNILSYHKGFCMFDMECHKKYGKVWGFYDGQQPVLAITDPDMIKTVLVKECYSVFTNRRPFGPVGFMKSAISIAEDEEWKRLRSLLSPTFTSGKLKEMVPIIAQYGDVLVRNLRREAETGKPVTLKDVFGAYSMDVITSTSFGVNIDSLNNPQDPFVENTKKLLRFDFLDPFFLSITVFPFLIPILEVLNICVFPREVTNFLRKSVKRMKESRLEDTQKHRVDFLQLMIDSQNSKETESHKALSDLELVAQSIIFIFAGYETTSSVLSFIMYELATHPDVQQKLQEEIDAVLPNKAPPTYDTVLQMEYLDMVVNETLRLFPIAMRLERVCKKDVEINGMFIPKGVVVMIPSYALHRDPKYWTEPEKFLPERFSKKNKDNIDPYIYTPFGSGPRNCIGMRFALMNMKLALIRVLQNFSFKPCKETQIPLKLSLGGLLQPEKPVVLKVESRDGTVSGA
Rap guanine nucleotide exchange factor 3 (Homo sapiens), sequence (O95398 whole entry, looked up): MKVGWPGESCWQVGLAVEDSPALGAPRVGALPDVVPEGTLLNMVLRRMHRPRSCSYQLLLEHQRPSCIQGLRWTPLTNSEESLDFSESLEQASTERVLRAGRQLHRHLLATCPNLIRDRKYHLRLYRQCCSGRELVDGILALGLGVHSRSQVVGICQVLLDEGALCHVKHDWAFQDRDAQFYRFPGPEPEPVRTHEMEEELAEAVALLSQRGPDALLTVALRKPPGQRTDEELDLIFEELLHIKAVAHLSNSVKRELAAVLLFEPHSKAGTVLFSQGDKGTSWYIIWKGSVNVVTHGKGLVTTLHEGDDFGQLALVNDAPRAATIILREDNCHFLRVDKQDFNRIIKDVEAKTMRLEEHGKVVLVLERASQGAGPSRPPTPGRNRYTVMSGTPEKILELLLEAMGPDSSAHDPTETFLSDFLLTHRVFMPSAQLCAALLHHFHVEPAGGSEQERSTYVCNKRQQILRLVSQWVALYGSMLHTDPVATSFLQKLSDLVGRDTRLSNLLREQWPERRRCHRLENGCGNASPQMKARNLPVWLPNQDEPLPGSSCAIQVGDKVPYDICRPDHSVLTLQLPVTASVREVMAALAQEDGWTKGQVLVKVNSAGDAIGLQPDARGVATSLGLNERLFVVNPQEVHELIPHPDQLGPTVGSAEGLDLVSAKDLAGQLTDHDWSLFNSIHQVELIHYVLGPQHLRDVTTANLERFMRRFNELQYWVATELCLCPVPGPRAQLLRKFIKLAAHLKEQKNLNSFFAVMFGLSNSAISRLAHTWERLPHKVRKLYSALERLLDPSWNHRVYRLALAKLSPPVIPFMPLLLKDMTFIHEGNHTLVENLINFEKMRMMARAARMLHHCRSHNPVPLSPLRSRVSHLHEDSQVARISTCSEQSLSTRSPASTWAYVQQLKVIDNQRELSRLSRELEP
Dual specificity protein kinase CLK4 (Homo sapiens), sequence (Q9HAZ1 whole entry, looked up): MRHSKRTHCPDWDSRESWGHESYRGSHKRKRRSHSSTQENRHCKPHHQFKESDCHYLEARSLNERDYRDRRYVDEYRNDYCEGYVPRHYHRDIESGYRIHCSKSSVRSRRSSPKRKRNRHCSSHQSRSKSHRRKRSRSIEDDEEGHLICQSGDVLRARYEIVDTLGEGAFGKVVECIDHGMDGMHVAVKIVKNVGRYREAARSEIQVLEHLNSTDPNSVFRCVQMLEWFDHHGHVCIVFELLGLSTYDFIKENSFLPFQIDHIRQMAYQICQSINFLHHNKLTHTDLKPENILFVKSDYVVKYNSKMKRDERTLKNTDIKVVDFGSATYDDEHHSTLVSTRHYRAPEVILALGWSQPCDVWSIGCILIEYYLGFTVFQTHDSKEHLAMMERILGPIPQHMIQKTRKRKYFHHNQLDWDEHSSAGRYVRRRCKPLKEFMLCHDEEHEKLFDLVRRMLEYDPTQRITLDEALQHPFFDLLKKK
Ubiquitin carboxyl-terminal hydrolase 1 (Homo sapiens), sequence (O94782 whole entry, looked up): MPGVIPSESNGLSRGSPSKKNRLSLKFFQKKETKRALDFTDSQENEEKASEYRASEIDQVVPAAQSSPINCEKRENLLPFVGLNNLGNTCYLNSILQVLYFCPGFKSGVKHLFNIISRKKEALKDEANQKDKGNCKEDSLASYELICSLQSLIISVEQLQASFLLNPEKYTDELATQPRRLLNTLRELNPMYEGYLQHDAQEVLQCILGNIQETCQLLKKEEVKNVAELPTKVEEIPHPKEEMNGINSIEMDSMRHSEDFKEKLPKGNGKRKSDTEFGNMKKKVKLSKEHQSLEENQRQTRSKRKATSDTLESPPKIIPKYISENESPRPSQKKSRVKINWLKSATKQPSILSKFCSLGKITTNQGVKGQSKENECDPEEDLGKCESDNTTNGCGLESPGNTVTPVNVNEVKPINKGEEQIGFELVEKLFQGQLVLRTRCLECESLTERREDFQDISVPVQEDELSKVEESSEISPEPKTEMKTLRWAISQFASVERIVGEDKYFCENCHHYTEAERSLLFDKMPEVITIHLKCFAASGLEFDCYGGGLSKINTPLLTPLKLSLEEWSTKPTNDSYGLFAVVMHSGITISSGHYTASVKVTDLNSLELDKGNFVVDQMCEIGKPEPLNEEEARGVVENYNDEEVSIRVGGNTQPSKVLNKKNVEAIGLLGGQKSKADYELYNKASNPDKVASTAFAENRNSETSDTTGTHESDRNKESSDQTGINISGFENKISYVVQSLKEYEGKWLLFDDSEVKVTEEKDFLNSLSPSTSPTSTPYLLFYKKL
Glucocorticoid receptor (Homo sapiens), sequence (P04150 whole entry, looked up, the tested form may be a part): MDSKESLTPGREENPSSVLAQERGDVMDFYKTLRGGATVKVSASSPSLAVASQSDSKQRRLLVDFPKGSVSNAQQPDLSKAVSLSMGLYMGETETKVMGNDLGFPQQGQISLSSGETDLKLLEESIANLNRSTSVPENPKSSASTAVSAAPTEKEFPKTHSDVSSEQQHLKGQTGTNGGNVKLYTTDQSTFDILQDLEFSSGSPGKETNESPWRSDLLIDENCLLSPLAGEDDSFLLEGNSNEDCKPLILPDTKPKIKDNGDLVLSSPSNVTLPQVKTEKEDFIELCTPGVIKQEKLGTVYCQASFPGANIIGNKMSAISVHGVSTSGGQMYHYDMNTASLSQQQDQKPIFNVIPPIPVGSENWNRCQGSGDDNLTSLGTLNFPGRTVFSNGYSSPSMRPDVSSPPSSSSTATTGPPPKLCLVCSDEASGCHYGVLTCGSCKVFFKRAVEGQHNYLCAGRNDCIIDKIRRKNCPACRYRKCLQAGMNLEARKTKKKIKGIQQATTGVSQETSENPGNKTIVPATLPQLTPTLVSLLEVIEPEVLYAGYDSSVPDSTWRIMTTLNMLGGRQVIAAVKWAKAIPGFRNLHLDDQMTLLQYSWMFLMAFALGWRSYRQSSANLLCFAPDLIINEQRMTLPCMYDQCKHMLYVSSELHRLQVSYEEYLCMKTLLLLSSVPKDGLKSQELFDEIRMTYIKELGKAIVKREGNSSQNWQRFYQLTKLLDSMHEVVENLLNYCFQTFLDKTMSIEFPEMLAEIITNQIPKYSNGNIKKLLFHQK

COc1ccc(CNc2nc(-c3cccnc3)nc3ccccc23)c(OC)c1
inactive: activity change, negative = inhibition [1] -16.7% | activity change, negative = inhibition [2] 6.84% | outcome [3] | Potency [4] | Potency [5] | Potency [6] | Potency [7] | Potency [8] | Potency [9]

CN1CCN(c2ncc3nc(CCc4ccccc4)c(=O)n(Cc4cccs4)c3n2)CC1
inactive: Potency [10] > 11.4 µM | activity change, negative = inhibition [1] -5.44% | activity change, negative = inhibition [2] 4.5% | outcome [3] | Potency [12] > 9.22 µM | Potency [4] | outcome [13] | Potency [6] | Potency [7] | Potency [8] | Potency [9]
active: Potency [11] 15.8 µM

COc1cccc(-c2cncnc2NCc2ccccc2OC)c1
active: Potency [11] 3.98 µM | Potency [15] 0.501 µM | Potency [16] 7.94 µM | Potency [17] 15.8 µM | Potency [18] 14.1 µM | Potency [9] 44.1 µM
inactive: activity change, negative = inhibition [1] -3.02% | activity change, negative = inhibition [2] 6.93% | outcome [3] | Potency [14] > 46 µM | Potency [4] | outcome [13] | Potency [5] | Potency [6] | Potency [7] | Potency [8]

CCOC(=O)c1cnc2ccc(OC)cc2c1Nc1ccc(N2CCN(C)CC2)cc1
inactive: Potency [19] | Potency [6] | Potency [7] | activation [8] 12.5% [at 17.1 µM, percent relative to cAMP agonist control] | Potency [9] | activation [20] 12.2% [at 30.8 µM]

COc1cc(CN2CCN(C(=O)CC(C)C)CC2)c([N+](=O)[O-])cc1OC
inactive: Potency [6] | Potency [7] | activation [8] 2.13% [at 17.1 µM, percent relative to cAMP agonist control] | Potency [9] | activation [20] 8.51% [at 30.8 µM]

COc1ccc2c(=O)c(OC)c(-c3ccccc3)oc2c1
inactive: outcome [13] | Potency [21] | Potency [22] | Potency [6] | Potency [7] | Potency [8]
active: Potency [15] 10 µM | Potency [9] 13.9 µM

CC(C)=CCc1c(O)cc(O)c2c1O[C@H](c1ccccc1)CC2=O
inactive: Potency [4] | outcome [13] | outcome [25] | Potency [6] | Potency [7] | Potency [8]
active: Potency [11] 0.316 µM | Potency [23] 3.16 µM | Potency [15] 12.6 µM | Potency [24] 1 µM | Potency [9] 39.3 µM
